# Compounds without any hit were thinned out: in the full panel of roughly 79,000, 15% have a hit. A number with no mark means an inactive call. The source made the active and inactive calls. Rule as the data show it: active = growth inhibition above about 70%; inactive = the rest.
# Legend:
# [1] = NCI Yeast Anticancer Drug Screen. Data for the rad52 strain (AID 147);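 also: 0% = growth of vehicle-treated control cultures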; details: S. cerevisiae rad52 mutant growth inhibition, stronger effect = higher value
# Procedure, shortened: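 Vehicle-treated cultures served as the reference for growth inhibition of compound-exposed yeast bearing a DNA repair mutation.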
# [2] = NCI Yeast Anticancer Drug Screen. Data for the wt1 strain (AID 149);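 also: 0% = growth of vehicle-treated wt1 cultures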; details: S. cerevisiae wt1 strain (SPY 50644) growth inhibition, stronger effect = higher value
# Procedure, shortened: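 Each compound is tested on wt1 yeast and the loss of growth versus vehicle gives the inhibition value.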
# [3] = NCI Yeast Anticancer Drug Screen. Data for the rad50EPP+ strain (AID 151);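 also: 0% = growth of vehicle-treated control cultures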; details: S. cerevisiae rad50 mutant strain, stronger effect = higher value
# Procedure, shortened: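 In this screen, rad50EPP+ yeast were exposed to compounds. Growth inhibition was scored against vehicle-treated controls.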
# [4] = NCI Yeast Anticancer Drug Screen. Data for the mgt1 strain (AID 153); details: S. cerevisiae mgt1 mutant growth inhibition, stronger effect = higher value
# Procedure, shortened: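 mgt1 strain exposed; growth vs vehicle control recorded as inhibition.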
# [5] = NCI Yeast Anticancer Drug Screen. Data for the rad50 strain (AID 155);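 also: 0% = growth of vehicle-only cultures of the same strain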; details: S. cerevisiae rad50 strain growth inhibition, stronger effect = higher value
# Procedure, shortened: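 Vehicle-treated cultures provide the reference for the growth inhibition reported for compound-exposed, repair-deficient yeast.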
# [6] = NCI Yeast Anticancer Drug Screen. Data for the mec2-1 strain (AID 157); details: S. cerevisiae mec2-1 strain, stronger effect = higher value
# Procedure, shortened: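 Vehicle-treated cultures served as reference for growth inhibition of compound-exposed mec2-1 yeast.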
# [7] = NCI Yeast Anticancer Drug Screen. Data for the rad14 strain (AID 159);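 also: 0% = growth of vehicle-treated control cultures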; details: S. cerevisiae rad14 strain growth inhibition, stronger effect = higher value
# Procedure, shortened: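 Inhibition of growth is reported for a repair-deficient yeast mutant following compound treatment, calculated relative to cultures that received vehicle.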
# [8] = NCI Yeast Anticancer Drug Screen. Data for the sgs1 mgt1 strain (AID 161);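 also: 0% = growth of cultures given vehicle only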; details: S. cerevisiae sgs1 mgt1 strain, stronger effect = higher value
# Procedure, shortened: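 Inhibition of yeast growth, normalised to vehicle-treated controls, is reported for a strain bearing genetic alterations in DNA damage repair.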
# [9] = NCI Yeast Anticancer Drug Screen. Data for the CLN2oe strain (AID 163);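 also: 0% = growth of vehicle-only control cultures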; details: S. cerevisiae CLN2oe strain, stronger effect = higher value
# Procedure, shortened: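 Inhibition relative to vehicle-treated yeast is reported. Cells: strain with genetic alteration in cell-cycle control, grown with compound.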
# [10] = NCI Yeast Anticancer Drug Screen. Data for the cln2 rad14 strain (AID 165);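 also: 0% = growth equal to vehicle treated cultures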; details: S. cerevisiae cln2 rad14 strain, stronger effect = higher value
# Procedure, shortened: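 Each compound was tested on cln2 rad14 yeast. Inhibition of growth was calculated against vehicle-exposed controls.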
# [11] = NCI Yeast Anticancer Drug Screen. Data for the bub3 strain (AID 167); details: S. cerevisiae bub3 mutant strain, stronger effect = higher value
# Procedure, shortened: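 Mutant yeast screening strain plus compound; vehicle-treated cultures serve as the 0% inhibition reference.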
# [12] = NCI Yeast Anticancer Drug Screen. Data for the wt2 strain (AID 169); details: S. cerevisiae wt2 strain growth inhibition, stronger effect = higher value
# Procedure, shortened: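 Inhibition of yeast growth was determined after compound treatment, normalised to controls receiving only vehicle.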
# [13] = NCI Yeast Anticancer Drug Screen. Data for the mlh1 strain (AID 171);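 also: 0% = growth of vehicle-treated control cultures of the same strain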; details: S. cerevisiae mlh1 strain growth inhibition, stronger effect = higher value
# Procedure, shortened: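 Vehicle-normalised growth inhibition of a repair- or checkpoint-altered yeast strain following compound treatment.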
# [14] = NCI Yeast Anticancer Drug Screen. Data for the sgs1 strain (AID 173);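 also: 0% = growth of vehicle-only control cultures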; details: S. cerevisiae sgs1 mutant, stronger effect = higher value
# Procedure, shortened: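 Screen format: yeast with repair or checkpoint alterations, compound exposure, growth read relative to vehicle.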
# [15] = NCI Yeast Anticancer Drug Screen. Data for the mlh1 rad18 strain (AID 175); details: S. cerevisiae mlh1 rad18 strain growth inhibition, stronger effect = higher value
# Procedure, shortened: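 Vehicle-treated cultures served as the reference for growth inhibition in a yeast strain carrying DNA damage repair alterations exposed to each compound.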
# [16] = NCI Yeast Anticancer Drug Screen. Data for the rad18 strain (AID 177); details: S. cerevisiae rad18 mutant growth inhibition, stronger effect = higher value
# Procedure, shortened: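 Test articles were incubated with altered yeast defective in DNA damage repair. Results are given as inhibition of growth versus vehicle.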
# [17] = at 5.0 µM (retest, dose inferred, filed as 0.5)
# [18] = at 50.0 µM (retest, dose inferred, filed as 5.0)
compound,measurement,setting,value
CNC(=S)N/N=C(/C)CCC/C(C)=N/NC(=S)NC,growth inhibition,[1]; at 1.2 µM,28%
same,growth inhibition,[1]; at 3.7 µM,54%
same,growth inhibition,[1]; at 11.0 µM,64%
same,growth inhibition,[1]; at 33.0 µM,64%
same,growth inhibition,[1]; at 100.0 µM,68%
same,growth inhibition,[2]; at 1.2 µM,1%
same,growth inhibition,[2]; at 3.7 µM,35%
same,growth inhibition,[2]; at 11.0 µM,48%
same,growth inhibition,[2]; at 33.0 µM,45%
same,growth inhibition,[2]; at 100.0 µM,44%
same,growth inhibition,[3]; at 1.2 µM,-9%
same,growth inhibition,[3]; at 3.7 µM,17%
same,growth inhibition,[3]; at 11.0 µM,37%
same,growth inhibition,[3]; at 33.0 µM,59%
same,growth inhibition,[3]; at 100.0 µM,43%
same,growth inhibition,[4]; at 1.2 µM,3%
same,growth inhibition,[4]; at 3.7 µM,12%
same,growth inhibition,[4]; at 11.0 µM,22%
same,growth inhibition,[4]; at 33.0 µM,22%
same,growth inhibition,[4]; at 100.0 µM,32%
same,growth inhibition,[5]; at 1.2 µM,36%
same,growth inhibition,[5]; at 3.7 µM,67%
same,growth inhibition,[5]; [17],40%
same,growth inhibition,[5]; at 11.0 µM,87% (active)
same,growth inhibition,[5]; at 33.0 µM,89% (active)
same,growth inhibition,[5]; [18],37%
same,growth inhibition,[5]; at 50.0 µM,66.8%
same,growth inhibition,[5]; at 100.0 µM,92% (active)
same,growth inhibition,[6]; at 1.2 µM,27%
same,growth inhibition,[6]; at 3.7 µM,42%
same,growth inhibition,[6]; [17],66%
same,growth inhibition,[6]; at 11.0 µM,53%
same,growth inhibition,[6]; at 33.0 µM,48%
same,growth inhibition,[6]; [18],55%
same,growth inhibition,[6]; at 50.0 µM,43.4%
same,growth inhibition,[6]; at 100.0 µM,35%
same,growth inhibition,[7]; at 1.2 µM,30%
same,growth inhibition,[7]; at 3.7 µM,44%
same,growth inhibition,[7]; at 11.0 µM,61%
same,growth inhibition,[7]; at 33.0 µM,61%
same,growth inhibition,[7]; at 100.0 µM,52%
same,growth inhibition,[8]; [17],48%
same,growth inhibition,[8]; [18],53%
same,growth inhibition,[8]; at 50.0 µM,66.5%
same,growth inhibition,[9]; at 1.2 µM,80% (active)
same,growth inhibition,[9]; at 3.7 µM,97% (active)
same,growth inhibition,[9]; at 11.0 µM,98% (active)
same,growth inhibition,[9]; at 33.0 µM,98% (active)
same,growth inhibition,[9]; at 100.0 µM,97% (active)
same,growth inhibition,[10]; [17],21%
same,growth inhibition,[10]; [18],-2%
same,growth inhibition,[10]; at 50.0 µM,27.2%
same,growth inhibition,[11]; at 1.2 µM,43%
same,growth inhibition,[11]; at 3.7 µM,62%
same,growth inhibition,[11]; [17],70% (active)
same,growth inhibition,[11]; at 11.0 µM,65%
same,growth inhibition,[11]; at 33.0 µM,73% (active)
same,growth inhibition,[11]; [18],69%
same,growth inhibition,[11]; at 50.0 µM,54.4%
same,growth inhibition,[11]; at 100.0 µM,74% (active)
same,growth inhibition,[12]; at 1.2 µM,16%
same,growth inhibition,[12]; at 3.7 µM,58%
same,growth inhibition,[12]; at 11.0 µM,78% (active)
same,growth inhibition,[12]; at 33.0 µM,72% (active)
same,growth inhibition,[12]; at 100.0 µM,67%
same,growth inhibition,[13]; at 1.2 µM,-2%
same,growth inhibition,[13]; at 3.7 µM,34%
same,growth inhibition,[13]; at 11.0 µM,52%
same,growth inhibition,[13]; at 33.0 µM,37%
same,growth inhibition,[13]; at 100.0 µM,40%
same,growth inhibition,[14]; at 1.2 µM,14%
same,growth inhibition,[14]; at 3.7 µM,24%
same,growth inhibition,[14]; at 11.0 µM,65%
same,growth inhibition,[14]; at 33.0 µM,63%
same,growth inhibition,[14]; at 100.0 µM,62%
same,growth inhibition,[15]; [17],55%
same,growth inhibition,[15]; [18],63%
same,growth inhibition,[15]; at 50.0 µM,62.4%
same,growth inhibition,[16]; at 1.2 µM,1%
same,growth inhibition,[16]; at 3.7 µM,21%
same,growth inhibition,[16]; at 11.0 µM,19%
same,growth inhibition,[16]; at 33.0 µM,24%
same,growth inhibition,[16]; at 100.0 µM,37%
Cc1oc2ccccc2c(=O)c1Cn1nnc2ccccc21,growth inhibition,[1]; at 1.2 µM,-1%
same,growth inhibition,[1]; at 3.7 µM,-2%
same,growth inhibition,[1]; at 11.0 µM,0%
same,growth inhibition,[1]; at 33.0 µM,9%
same,growth inhibition,[1]; at 100.0 µM,56%
same,growth inhibition,[2]; at 1.2 µM,-2%
same,growth inhibition,[2]; at 3.7 µM,-1%
same,growth inhibition,[2]; at 11.0 µM,-2%
same,growth inhibition,[2]; at 33.0 µM,-6%
same,growth inhibition,[2]; at 100.0 µM,6%
same,growth inhibition,[3]; at 1.2 µM,-1%
same,growth inhibition,[3]; at 3.7 µM,3%
same,growth inhibition,[3]; at 11.0 µM,8%
same,growth inhibition,[3]; at 33.0 µM,17%
same,growth inhibition,[3]; at 100.0 µM,35%
same,growth inhibition,[4]; at 1.2 µM,0%
same,growth inhibition,[4]; at 3.7 µM,2%
same,growth inhibition,[4]; at 11.0 µM,0%
same,growth inhibition,[4]; at 33.0 µM,2%
same,growth inhibition,[4]; at 100.0 µM,26%
same,growth inhibition,[5]; at 1.2 µM,-3%
same,growth inhibition,[5]; at 3.7 µM,-1%
same,growth inhibition,[5]; [17],-20%
same,growth inhibition,[5]; at 11.0 µM,-1%
same,growth inhibition,[5]; at 33.0 µM,13%
same,growth inhibition,[5]; [18],47%
same,growth inhibition,[5]; at 50.0 µM,4.55%
same,growth inhibition,[5]; at 100.0 µM,73% (active)
same,growth inhibition,[6]; at 1.2 µM,-2%
same,growth inhibition,[6]; at 3.7 µM,-3%
same,growth inhibition,[6]; [17],1%
same,growth inhibition,[6]; at 11.0 µM,-2%
same,growth inhibition,[6]; at 33.0 µM,1%
same,growth inhibition,[6]; [18],5%
same,growth inhibition,[6]; at 50.0 µM,14.6%
same,growth inhibition,[6]; at 100.0 µM,36%
same,growth inhibition,[7]; at 1.2 µM,-1%
same,growth inhibition,[7]; at 3.7 µM,-1%
same,growth inhibition,[7]; at 11.0 µM,1%
same,growth inhibition,[7]; at 33.0 µM,8%
same,growth inhibition,[7]; at 100.0 µM,36%
same,growth inhibition,[8]; [17],-1%
same,growth inhibition,[8]; [18],22%
same,growth inhibition,[8]; at 50.0 µM,16.9%
same,growth inhibition,[9]; at 1.2 µM,0%
same,growth inhibition,[9]; at 3.7 µM,0%
same,growth inhibition,[9]; at 11.0 µM,-4%
same,growth inhibition,[9]; at 33.0 µM,-5%
same,growth inhibition,[9]; at 100.0 µM,19%
same,growth inhibition,[10]; [17],9%
same,growth inhibition,[10]; [18],50%
same,growth inhibition,[10]; at 50.0 µM,15.7%
same,growth inhibition,[11]; at 1.2 µM,-1%
same,growth inhibition,[11]; at 3.7 µM,-2%
same,growth inhibition,[11]; [17],3%
same,growth inhibition,[11]; at 11.0 µM,0%
same,growth inhibition,[11]; at 33.0 µM,10%
same,growth inhibition,[11]; [18],41%
same,growth inhibition,[11]; at 50.0 µM,21.9%
same,growth inhibition,[11]; at 100.0 µM,67%
same,growth inhibition,[12]; at 1.2 µM,-2%
same,growth inhibition,[12]; at 3.7 µM,-2%
same,growth inhibition,[12]; at 11.0 µM,-1%
same,growth inhibition,[12]; at 33.0 µM,0%
same,growth inhibition,[12]; at 100.0 µM,32%
same,growth inhibition,[13]; at 1.2 µM,-1%
same,growth inhibition,[13]; at 3.7 µM,-2%
same,growth inhibition,[13]; at 11.0 µM,-2%
same,growth inhibition,[13]; at 33.0 µM,1%
same,growth inhibition,[13]; at 100.0 µM,43%
same,growth inhibition,[14]; at 1.2 µM,0%
same,growth inhibition,[14]; at 3.7 µM,1%
same,growth inhibition,[14]; at 11.0 µM,2%
same,growth inhibition,[14]; at 33.0 µM,12%
same,growth inhibition,[14]; at 100.0 µM,68%
same,growth inhibition,[15]; [17],-1%
same,growth inhibition,[15]; [18],27%
same,growth inhibition,[15]; at 50.0 µM,-11.3%
same,growth inhibition,[16]; at 1.2 µM,-2%
same,growth inhibition,[16]; at 3.7 µM,-2%
same,growth inhibition,[16]; at 11.0 µM,1%
same,growth inhibition,[16]; at 33.0 µM,15%
same,growth inhibition,[16]; at 100.0 µM,55%
